Drawing on PubChem BioAssay, this text covers z-score and composite z-score for 4 compounds.

Assay [1] is described as follows: optical density shifts of acrAB sulA E. coli – strain DRC41, OD650, 48 h, E. coli filamentation inducer project, primary screen (AID 1152).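 Also: E. coli MC1000 strain DRC41 lacking acrAB efflux pump and sulA.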 The note with it: higher = more signal, called active from +8 up or from −8 down.
Assay [2] in a line: probe aLefty1 binding on compound microarray – biochemical, small-molecule microarray, 635/667 nm fluorescence, primary screen (AID 1153).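 Also: score merges spot fluorescence with signal-to-noise ratio from the scanned slide images.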 The note with it: higher = more signal.
A short description of assay [3]: plasmodial surface anion channel blockers, osmotic lysis – cell-based, P. falciparum Indochina, OD700, 1 h, primary screen (AID 1154). Particulars: P. falciparum Indochina infected RBC osmotic lysis, higher = more signal, called active from +8 up or from −8 down.
A short description of assay [4]: plasmodial surface anion channel blockers, osmotic lysis – cell-based, P. falciparum Indochina, OD700, 2 h, primary screen (AID 1155).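 Also: lysis reports solute entry through the parasite surface anion channel PSAC.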 The note with it: P. falciparum Indochina infected erythrocytes, higher = more signal, called active from +8 up or from −8 down.
Assay [5] in a line: changes in parasitized red cell lysis, either direction – P. falciparum Indochina, OD700, 3 h, PSAC antagonist project, primary screen (AID 1156). Particulars: P. falciparum-infected erythrocytes, osmotic lysis, higher = more signal, called active from +8 up or from −8 down.
Assay [6] can be described thus: plasmodial surface anion channel blockers, osmotic lysis – cell-based, P. falciparum Indochina, OD700, 18 h, primary screen (AID 1157). The note with it: P. falciparum Indochina infected erythrocytes, osmotic lysis OD700, 18 h; higher = more signal, called active from +8 up or from −8 down.
Assay [7] is described as follows: S6 kinase pathway phospho-S6 level changes – cell-based, A549, cytoblot, luminescence, serum-stimulated, primary screen (AID 1158).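 Also: serum-stimulated A549 lung adenocarcinoma cells; signal is phosphorylated S6 detected by cytoblot immunostaining with HRP secondary.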 Particulars: 5 h, higher = more signal.
Assay [8] addresses NADPH oxidase 2 (Homo sapiens) (UniProt P04839). The assay is described as follows: compounds shifting NOX2 Amplex Red fluorescence – cell-based, HEK293-NOX2, PMA-stimulated, NOX inhibitor project, primary screen (AID 1159). Also: test concentration not given here. The note with it: 45 min, higher = more signal, called active from +8 up or from −8 down.
Assay [9] has as its target NADPH oxidase 4 (Homo sapiens) (UniProt Q9NPH5). The assay is described as follows: compounds shifting NOX4 Amplex Red fluorescence – cell-based, HEK293-NOX4, tetracycline-induced, NOX inhibitor project, primary screen (AID 1160). The note with it: HEK293-NOX4, Amplex Red H2O2 fluorescence, 45 min; higher = more signal, called active from +8 up or from −8 down.
The target in assay [10] is NADPH oxidase 5 (Homo sapiens) (UniProt Q96PH1). Briefly: compounds shifting NOX5 Amplex Red fluorescence – cell-based, HEK293-NOX5, NOX inhibitor project, primary screen (AID 1161). Particulars: HEK293-NOX5, ionomycin, 45 min, higher = more signal.
Sequence of NADPH oxidase 5 (Homo sapiens) (Q96PH1 whole entry, looked up): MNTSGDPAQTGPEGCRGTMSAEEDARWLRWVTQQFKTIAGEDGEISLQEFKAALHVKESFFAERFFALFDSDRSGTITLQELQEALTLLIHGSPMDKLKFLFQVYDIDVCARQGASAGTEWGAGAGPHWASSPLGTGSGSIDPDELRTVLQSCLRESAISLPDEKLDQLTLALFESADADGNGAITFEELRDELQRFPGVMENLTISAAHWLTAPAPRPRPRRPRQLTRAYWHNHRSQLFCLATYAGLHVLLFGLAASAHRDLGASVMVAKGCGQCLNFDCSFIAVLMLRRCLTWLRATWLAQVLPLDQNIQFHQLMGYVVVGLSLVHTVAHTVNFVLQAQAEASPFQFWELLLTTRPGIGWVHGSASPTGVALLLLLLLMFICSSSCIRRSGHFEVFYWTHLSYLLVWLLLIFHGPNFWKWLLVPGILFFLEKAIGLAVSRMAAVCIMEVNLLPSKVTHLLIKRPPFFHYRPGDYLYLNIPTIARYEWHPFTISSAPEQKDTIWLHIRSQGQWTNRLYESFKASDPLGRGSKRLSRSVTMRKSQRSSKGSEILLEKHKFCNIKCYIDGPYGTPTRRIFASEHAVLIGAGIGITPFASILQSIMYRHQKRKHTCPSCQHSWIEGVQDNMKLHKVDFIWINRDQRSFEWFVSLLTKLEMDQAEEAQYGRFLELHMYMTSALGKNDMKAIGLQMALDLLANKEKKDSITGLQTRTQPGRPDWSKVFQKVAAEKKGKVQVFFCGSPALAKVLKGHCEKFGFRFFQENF
Assay [11] can be described thus: compound effects on lung adenocarcinoma cell viability – A549, calcein-AM fluorescence, 48 h, basal, profiling panel (AID 1162). Also: test concentration not given here. Particulars: higher = more signal.
Assay [12] in a line: compound effects on differentiated 3T3-L1 adipocyte viability – cell-based, 3T3-L1 adipocytes, calcein-AM fluorescence, 48 h, basal, profiling panel (AID 1163). Also: test concentration not given here. Particulars: 3T3-L1 adipocytes viability, higher = more signal.
Assay [13] can be described thus: compound effects on hepatocellular carcinoma cell viability – HepG2, calcein-AM fluorescence, 48 h, basal, profiling panel (AID 1164). Also: test concentration not given here. The note with it: higher = more signal.
Assay [14] can be described thus: compound effects on multiple myeloma cell viability – MM1S, calcein-AM fluorescence, 48 h, basal, profiling panel (AID 1165).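 Also: viability of MM1S multiple myeloma cells under basal unstimulated conditions; test concentration not given here.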 Particulars: higher = more signal.
Assay [15] in a line: calcein-AM signal in unstimulated myeloma cells – cell-based, calcein-AM fluorescence, 48 h, PK04 Diversity Set, profiling panel (AID 1166).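 Also: cells grown under basal conditions without added stimulus; test concentration not given here.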 The note with it: RPMI8226 myeloma viability, higher = more signal.
Assay [16] can be described thus: JC-1 mitochondrial signal, unstimulated HepG2 cells – cell-based, JC-1 fluorescence, 24 h, 100 nL compound, profiling panel (AID 1167). Also: test concentration not given here. Particulars: HepG2 mitochondrial potential, higher = more signal.
Assay [17] is described as follows: JC-1 mitochondrial signal, unstimulated adipocytes – cell-based, JC-1 fluorescence, 3T3-L1 adipocytes, 24 h, 100 nL compound, profiling panel (AID 1168). Also: test concentration not given here. The note with it: JC-1 mitochondrial fluorescence, higher = more signal, called active from +8 up or from −8 down.
Assay [18] is described as follows: JC-1 mitochondrial signal, unstimulated myeloma cells – cell-based, JC-1 fluorescence, RPMI8226, 24 h, 100 nL compound, profiling panel (AID 1169). Also: test concentration not given here. The note with it: JC-1 mitochondrial potential fluorescence, higher = more signal.
Assay [19] is described as follows: JC-1 mitochondrial signal, unstimulated MM1S myeloma – cell-based, JC-1 fluorescence, 24 h, 100 nL compound, profiling panel (AID 1170). Also: test concentration not given here. The note with it: MM1S mitochondrial potential, higher = more signal.
The nature of assay [20]: resazurin metabolic signal in A549 cells – cell-based, resazurin fluorescence, 24 h, PK04 Diversity Set, profiling panel (AID 1171). Also: test concentration not given here. Particulars: A549 viability, higher = more signal, called active from +8 up or from −8 down.

Molecules are shown by their SMILES. The source made the active and inactive calls.

Sequence of NADPH oxidase 2 (Homo sapiens) (P04839 whole entry, looked up): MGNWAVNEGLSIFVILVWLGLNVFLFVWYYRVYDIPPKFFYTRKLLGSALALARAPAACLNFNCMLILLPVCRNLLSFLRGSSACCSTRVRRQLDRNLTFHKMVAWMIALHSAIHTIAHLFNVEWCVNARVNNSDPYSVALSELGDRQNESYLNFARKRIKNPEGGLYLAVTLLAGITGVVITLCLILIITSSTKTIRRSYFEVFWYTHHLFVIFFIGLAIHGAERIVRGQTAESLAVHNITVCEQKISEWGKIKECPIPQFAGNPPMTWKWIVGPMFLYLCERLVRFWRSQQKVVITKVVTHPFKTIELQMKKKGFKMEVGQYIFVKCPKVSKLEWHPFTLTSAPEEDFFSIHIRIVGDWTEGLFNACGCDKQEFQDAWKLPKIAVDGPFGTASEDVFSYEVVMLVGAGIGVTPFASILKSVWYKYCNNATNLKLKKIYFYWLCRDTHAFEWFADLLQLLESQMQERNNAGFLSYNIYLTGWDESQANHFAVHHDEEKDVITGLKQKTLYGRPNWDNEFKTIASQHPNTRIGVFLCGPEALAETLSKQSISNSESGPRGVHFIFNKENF
Sequence of NADPH oxidase 4 (Homo sapiens) (Q9NPH5 whole entry, looked up): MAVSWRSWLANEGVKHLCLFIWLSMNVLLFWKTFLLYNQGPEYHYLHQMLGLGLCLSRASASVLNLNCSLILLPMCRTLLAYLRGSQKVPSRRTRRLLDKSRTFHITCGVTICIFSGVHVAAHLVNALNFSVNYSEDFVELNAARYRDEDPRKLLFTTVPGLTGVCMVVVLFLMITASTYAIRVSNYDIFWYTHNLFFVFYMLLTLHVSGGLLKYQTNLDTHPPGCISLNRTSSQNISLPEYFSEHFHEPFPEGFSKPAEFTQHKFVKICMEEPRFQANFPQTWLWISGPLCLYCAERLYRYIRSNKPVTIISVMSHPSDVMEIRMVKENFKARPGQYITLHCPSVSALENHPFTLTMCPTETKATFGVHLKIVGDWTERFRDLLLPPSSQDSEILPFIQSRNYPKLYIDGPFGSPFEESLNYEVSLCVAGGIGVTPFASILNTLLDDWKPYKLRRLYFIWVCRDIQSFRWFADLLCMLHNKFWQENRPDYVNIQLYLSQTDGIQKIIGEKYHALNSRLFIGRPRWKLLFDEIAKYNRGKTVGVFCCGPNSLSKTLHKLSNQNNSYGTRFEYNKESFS

Take `CC(C)=CCCC(C)=CCON=C1C[C@@H](O)[C@@H](O)[C@@H]2[C@@H]3C(=O)N(c4cccc(Oc5ccccc5)c4)C(=O)[C@@H]3CC[C@@H]12`: the z-score in assay [1] is -1.15 (inactive); in assay [3], 3.39 (inactive); in [4] it was -0.298 (inactive); in assay [5] it was 1.24 (inactive); in [6] it was -2 (inactive); in assay [7], 0.313. Besides, the z-score is -1.33 (inactive) in assay [8]; -0.237 (inactive) in assay [9]; -3.35 in [10]; -1.19 in assay [11]; 0.18 in assay [12]; -0.795 in assay [13]. For the same compound, the z-score was -2.22 in assay [14]; -3.96 in [15]; -1.26 in [16]; 0.641 (inactive) in assay [17]; -0.805 in [18]; 0.251 in assay [19]. For the same compound, the z-score in assay [20] is 0.919 (inactive). The composite z-score in assay [2] was -0.0501.

Turning to `CO[C@@H]1COC(=O)CC=C[C@H](C)[C@H](OC)COC(=O)[C@H](C)NC(=O)CC=C[C@H]1C`, the z-score in assay [1] is 0.525 (inactive); in assay [3] it was 0.0859 (inactive); in assay [4], 0.0159 (inactive); in [5] it was 0.704 (inactive); in assay [6] it was 0.107 (inactive); in assay [7], -0.0908. The z-score was -0.402 (inactive) in [8]; -0.249 (inactive) in [9]; -0.159 in assay [10]; 0.296 in [11]; 0.256 in assay [12]; 0.64 in assay [13]. For the same compound, the z-score is -0.0284 in assay [14]; 0.403 in assay [15]; 0.904 in assay [16]; -0.878 (inactive) in assay [17]; 0.403 in assay [18]; 0.273 in [19]. In addition, the z-score in assay [20] is 0.932 (inactive). In assay [2], the composite z-score was -0.012.

Turning to `Cn1c(=O)n2n(c1=O)[C@H]1[C@H](O)[C@@H]3O[C@@H]3C(=NOCc3ccccc3)[C@H]1CC2`, the z-score is -0.022 (inactive) in assay [1]; -0.347 (inactive) in [3]; 0.0184 (inactive) in assay [4]; -0.432 (inactive) in assay [5]; 0.206 (inactive) in [6]; -0.807 in assay [7]. Also, the z-score in assay [8] was 0.265 (inactive); in [9], 0.456 (inactive); in assay [10], 0.632; in assay [11], 0.102; in assay [12] it was -0.48; in assay [13] it was 0.316. For the same compound, the z-score is 0.0846 in assay [14]; -0.548 in assay [15]; -0.141 in assay [16]; -0.383 (inactive) in assay [17]; -0.0104 in assay [18]; -0.338 in assay [19]. Further, the z-score in assay [20] is -0.508 (inactive). Moreover, the composite z-score in [2] was -0.0501.

For `COc1ccc(O[C@H]2C=C[C@@H](c3ccccc3)O[C@@H]2COC(=O)CCC(C)=NO[C@@H]2O[C@H](COC(C)=O)[C@@H](OC(C)=O)[C@H](OC(C)=O)[C@H]2OC(C)=O)cc1`, the z-score is 0.37 (inactive) in [1]; 1.73 (inactive) in [3]; 0.583 (inactive) in assay [4]; 1.1 (inactive) in assay [5]; 0.539 (inactive) in [6]; -1.01 in assay [7]. The z-score was 1.08 (inactive) in assay [8]; 1.75 (inactive) in [9]; 0.222 in assay [10]; -0.502 in assay [11]; 0.0711 in assay [12]; -0.574 in [13]. For the same compound, the z-score in assay [14] is -0.794; in [15], -0.433; in [16] it was -1.05; in assay [17] it was -0.882 (inactive); in assay [18] it was 0.722; in assay [19] it was -0.375. In addition, the z-score in assay [20] was 0.363 (inactive). In assay [2], this compound displayed a composite z-score of -0.019.
